Source: PubChem BioAssay
TrxR1 inh: qHTS Assay for Inhibitors of Mammalian Selenoprotein Thioredoxin Reductase 1 (TrxR1): qHTS | actives 1% (n = 390,000) | recombinant rTrxR1, NADPH fluorescence consumption, selenite substrate | AID 588453, 2011 | Potency, µM (doses to about 114 µM), hits mostly inhibitors; also: nearly all actives have a fitted effect of over 65% in size
Target sequence (O89049 whole entry, looked up): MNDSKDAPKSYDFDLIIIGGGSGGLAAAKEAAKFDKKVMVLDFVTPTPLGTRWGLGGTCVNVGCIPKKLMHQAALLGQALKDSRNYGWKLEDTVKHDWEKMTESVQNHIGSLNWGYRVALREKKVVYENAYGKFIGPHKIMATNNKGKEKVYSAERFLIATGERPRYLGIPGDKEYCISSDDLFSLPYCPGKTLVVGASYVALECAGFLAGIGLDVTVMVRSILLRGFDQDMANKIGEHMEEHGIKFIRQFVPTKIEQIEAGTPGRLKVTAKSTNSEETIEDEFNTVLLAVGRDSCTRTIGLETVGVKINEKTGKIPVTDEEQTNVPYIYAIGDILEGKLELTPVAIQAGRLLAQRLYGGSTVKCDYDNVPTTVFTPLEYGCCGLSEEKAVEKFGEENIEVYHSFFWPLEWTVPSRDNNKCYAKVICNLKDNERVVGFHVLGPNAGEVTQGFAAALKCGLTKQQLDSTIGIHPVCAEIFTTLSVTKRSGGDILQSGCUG
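Rat TrxR1 (90 nM in the dispensed reagent) was pre-reduced with 400 uM NADPH for 5 min at room temperature, then incubated with compound for 15 min. After 400 uM selenite was added, NADPH fluorescence (Ex 340/Em 450 nm) was followed for 8 min.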
Nrf2 inh: Nrf2 qHTS screen for inhibitors | A549 ARE-Fluc reporter, luciferase luminescence, 18-24 h | Potency, µM (series often up to 46 µM), most hits filed as inhibitors | actives 2.1% (n = 360,000) | AID 504444, 2011; also: nearly all actives have a fitted effect of over 60% in size
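Reporter: ARE-Fluc in A549. Exposure: 18-24 h, 37 °C, 5% CO2, 5% FBS OPTI-MEM. Readouts: fluorescent cytotoxicity (CellTiter-Fluor), then luminescent Nrf2 signal after BugLite.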
A549 viability: Nrf2 qHTS screen for inhibitors: counterscreen for cytotoxicity | A549 ARE-Fluc cells, CellTiter-Fluor viability, 18-24 h | Potency, µM (highest dose often 46 µM), usual class: inhibitors | actives 0.16% (n = 390,000)
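A549 ARE-Fluc cells in 5% FBS OPTI-MEM, 5000 cells/well, rested 2 h then exposed to compounds in concentration-response for 18-24 h at 37 °C. Viability by CellTiter-Fluor fluorescence (Ex 405/Em 525) after 30 min; luciferase luminescence (BugLite, 15 min, RT) read afterwards.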
Nrf2 activator: qHTS of Nrf2 Activators | AREc32 ARE-luciferase reporter (MCF7-derived line), luminescence, 24 h | Potency, µM (highest dose often 46.1 µM), actives largely listed as activators | actives 0.31% (n = 410,000) | AID 624171, 2012; also: nearly all actives have a fitted effect of over 65% in size
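Each well held 1000 AREc32 cells, which were incubated with compound for 24 hr at 37 deg C after overnight attachment, and ARE reporter activity was quantified by firefly luciferase luminescence.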
TrxR1 substrate: qHTS Assay for Substrates of Mammalian Selenoprotein Thioredoxin Reductase 1 (TrxR1): qHTS; AID 588456, 2011; Thioredoxin reductase 1, cytoplasmic (Rattus norvegicus), O89049; actives 0.01% (n = 390,000); Potency, µM (top dose mostly 114 µM); purified TrxR1 substrate turnover, NADPH consumption readout; also: nearly all actives have a fitted effect of over 50% in size
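Rat TrxR1, dispensed at 90 nM, was prereduced with 400 uM NADPH (final) for 5 min at ~22 deg C, then incubated with compound 15 min before 400 uM selenite. A first-read NADPH fluorescence drop versus no-compound background flagged substrates.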
GALK inh: qHTS Assay for Inhibitors of Human Galactokinase (GALK) | Potency, µM (top dose mostly 57.5 µM), hits mostly inhibitors | Purified GALK, Kinase-Glo residual ATP luminescence | actives 0.007% (n = 270,000) | AID 1868, 2009
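The enzyme phosphorylates galactose (100 uM) using ATP (35 uM); inhibition is detected as higher residual ATP, quantified by bioluminescence after 1 h reaction at room temperature, pH 8.0.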
A number is an active result; 0 = inactive; ? = inconclusive; - = not tested or not shown; [ ] = dose if it differs, or a comment. An excerpt weighted towards active compounds, which were near 3% of everything screened. Calls follow the shape of the dose curve; as a rule, active = well fitted curve in the direction sought with a large enough effect; inconclusive = small, poorly fitted or top-dose-only effect, or another doubt; inactive = no such curve, though single readings can be large; an effect the other way counts as inactive or inconclusive.

SMILES	TrxR1 inh	Nrf2 inh	A549 viability	Nrf2 activator	TrxR1 substrate	GALK inh
COc1ccc2c(CNCc3ccccc3OC)c(C(=O)O)n(Cc3ccc(F)cc3Cl)c2c1	0	0	0	0	0	-
COc1cccc(C(c2nnnn2Cc2ccco2)N2CCN(c3cccc(C)c3C)CC2)c1OC (stereo not given)	0	23µM	0	0	0	0
COc1ccc(C(=O)Nc2ccc(S(=O)(=O)N3CCc4ccccc43)cc2)cc1	0	15µM	0	0	0	-
COc1cc(CNCCc2ccc(S(N)(=O)=O)cc2)ccc1OCc1ccc(Cl)cc1	0	23.1µM	?	0	0	0
COc1ccccc1-c1noc(CSc2nc3ccc(C)cc3[nH]2)n1	0	?	0	0	0	-
Cc1nc([N+](=O)[O-])c(Sc2nc3ccc([N+](=O)[O-])cc3[nH]2)n1Cc1ccccc1	2.5µM	0	0	0	0	0
CC1(C)c2ccccc2N2CCC(=O)NC21/C=C/c1ccco1 (stereo not given)	39.8µM	0	0	0	0	0
Cc1ccc(C(C(=O)Nc2ccc3c(c2)OCO3)N(C)C(=O)Cc2c[nH]c3ccccc23)cc1 (stereo not given)	0	23.1µM	?	0	0	0
Cc1nn(Cc2ccc(Cl)c(Cl)c2)c(C)c1NC(=O)c1cc(-c2ccc3c(c2)OCO3)on1	0	12µM	?	0	0	0
Oc1c(CN2CCOCC2)cc(CN2CCOCC2)c(O)c1O	0	0	0	0	0	-
COc1cccc(C2c3c(ncn(-c4ccc5c(c4)OCO5)c3=N)Oc3ccc4ccccc4c32)c1 (stereo not given)	-	0	0	-	-	-
Cc1ccc(S(=O)(=O)N2CCCCC2)cc1C(=O)N(C)CC(=O)Nc1ccc(Cl)c(C(F)(F)F)c1	0	?	?	0	0	0
Cc1sc2ncnc(N3CCC(C(=O)N(C)CC(=O)Nc4ccccc4Cl)CC3)c2c1C	0	23.1µM	?	0	0	0
COc1ccc(/C=C2\CCCCC2=O)cc1	0[11.4 µM]	0	0	0	0	-
O=C(NCc1ccco1)/C(=C\c1ccco1)NC(=O)c1ccco1	50µM	0	0	0	0	0
O=C(CSc1nc2ccccc2nc1Cc1ccc(Cl)cc1)N1CCN(c2ccccc2F)CC1	0	-	0	0	0	-
Cc1nn(-c2ccc(N3CCOCC3)nn2)c(C)c1CCC(=O)NCc1ccc(Cl)cc1	0	0	0	0	0	-
CC(C)(C)OC(=O)NCc1nnc(-c2cc3ccccc3[nH]2)o1	-	?	0	-	-	-
CCOc1ccc(NC(=O)c2nc(S(=O)(=O)Cc3ccccc3F)ncc2Cl)cc1	1.78µM	?	?	?	0	-
Cc1ccc2nc(-c3ccc(C)o3)c(Nc3ccccc3)n2c1	17.8µM	?	0	-	0	-
Cn1nc(C(=O)Nc2ccccc2C#N)c2c1-c1ccccc1SC2	0	0	0	0	0	-
Cc1cc2c(cc1C)N(C(=O)CCl)CCN2C(=O)CCl	1.1µM	?	0	11µM	0	-
COc1cc2c(cc1OC)C(c1ccc(-c3ccccc3Cl)o1)=NCC2	0	-	0	0	0	0
Cc1cc(NC(=O)CS(=O)(=O)c2cn(Cc3cccc(Cl)c3)c3ccccc23)no1	-	-	-	0	-	-
CCOc1ccc(CN2C(=O)c3ccccc3Sc3ccc(C(=O)N4CCN(C)CC4)cc32)cc1	0	0	0	0	0	-
Nc1ncc(-c2ccccc2)n1CC1CCCO1 (stereo not given)	0	16µM	-	0	0	0
CC(=O)Nc1cccc(NC(=O)c2ccco2)c1	0	0	0	0	0	0
COc1ccc(NS(=O)(=O)c2ccc3c(c2)OCCO3)cc1OC	0	21µM	0	0	0	0
CCc1ccc2[nH]c(=O)c(C(c3nnnn3CC3CCCO3)N3CCCc4ccccc43)cc2c1 (stereo not given)	0	23µM	?	0	0	0
